Data taken from PubChem BioAssay AID1159580 (chemical genetic matrix, 2015).
The campaign covered roughly 5,500 compounds. About 2,000 (36%) were called active. Not shown: some 18% with an inconclusive outcome. Rule as the data show it: active = normalized growth mostly below about 0.91 (no sharp cut-off); inconclusive = no clear call, values can overlap the other calls; inactive = mostly above about 0.92. This is one part of the list.

Assay: chemical genetic growth profiling, strain panel (AID 1159580);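 also: tested at 20 µM; growth read once vehicle control cultures reached saturation at 30 °C; 1 = growth at the plate median or of vehicle wells; lower values mean less growth of the strain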
Details: S. cerevisiae deletion strains, growth OD
[1] = locus YDL101C, strain DUN1, active compounds read low
[2] = locus YHR030C, strain SLT2, active compounds read low

Measured: normalized growth

FC(F)(F)c1ccc(Cl)c(NC(=S)NN=C2CCCCCC2)c1
active: locus YEL061C, strain CIN8, active compounds read low 0.89 | locus YKL190W, strain CNB1, active compounds read low 0.891 | locus YLR039C, strain RIC1, active compounds read low 0.783 | locus YLR085C, strain ARP6, active compounds read low 0.741 | locus YNL298W, strain CLA4 (second series), active compounds read low 0.813 | locus YOL006C, strain TOP1, active compounds read low 0.61
inactive: locus YAL013W, strain DEP1, active compounds read low 0.989 | locus YBR229C, strain ROT2, active compounds read low 0.977 | locus YCL061C, strain MRC1, active compounds read low 1.01 | [1] 1.07 | locus YDR150W, strain NUM1, active compounds read low 1.04 | locus YGR078C, strain PAC10, active compounds read low 0.996 | locus YGR229C, strain SMI1, active compounds read low 0.948 | [2] 0.924 | locus YHR087W, strain rtc3, active compounds read low 0.956 | locus YJR043C, strain POL32, active compounds read low 1.03 | locus YJR075W, strain HOC1, active compounds read low 1.02 | locus YLR058C, strain SHM2 (second series), active compounds read low 0.99 | locus YLR262C, strain YPT6, active compounds read low 0.883 | locus YML094W, strain GIM5, active compounds read low 0.912 | locus YMR219W, strain ESC1, active compounds read low 0.984 | locus YMR263W, strain SAP30, active compounds read low 0.996 | locus YNL153C, strain GIM3, active compounds read low 1.02 | locus YNL322C, strain KRE1, active compounds read low 0.989 | locus YNR030W, strain Alg12, active compounds read low 0.895 | locus YPL055C, strain LGE1, active compounds read low 0.949 | locus YPL241C, strain CIN2, active compounds read low 0.969 | locus YPR135W, strain CTF4, active compounds read low 1

FC(F)(F)c1ccc(N2CCc3ccccc3C2)c(NC(=S)Nc2cc(Cl)cc(Cl)c2)c1
inactive: locus YAR019C, strain CDC15, active compounds read low 0.972 | locus YBL105C, strain PKC1, active compounds read low 0.981 | locus YBR135W, strain CKS1, active compounds read low 0.978 | locus YBR136W, strain MEC1, active compounds read low 0.997 | locus YBR160W, strain CDC28, active compounds read low 0.989 | locus YDL017W, strain CDC7, active compounds read low 0.982 | locus YDL028C, strain MPS1, active compounds read low 0.987 | [1] 0.978 | locus YDL108W, strain KIN28, active compounds read low 0.998 | locus YDL132W, strain cdc53, active compounds read low 0.985 | locus YDL214C, strain PRR2, active compounds read low 0.924 | locus YDR052C, strain DBF4, active compounds read low 0.98 | locus YDR054C, strain cdc34, active compounds read low 0.969 | locus YDR226W, strain ADK1, active compounds read low 0.99 | locus YDR477W, strain SNF1, active compounds read low 0.937 | locus YER123W, strain YCK3, active compounds read low 0.908 | locus YER133W, strain GLC7, active compounds read low 0.939 | locus YFL009W, strain cdc4, active compounds read low 0.983 | locus YFL029C, strain CAK1, active compounds read low 0.975 | locus YFR003C, strain YPI1, active compounds read low 0.993 | locus YFR019W, strain FAB1, active compounds read low 0.957 | locus YFR028C, strain CDC14, active compounds read low 0.971 | locus YGR040W, strain KSS1, active compounds read low 0.939 | locus YGR052W, strain FMP48, active compounds read low 1.01 | locus YGR092W, strain DBF2, active compounds read low 0.869 | [2] 1.15 | locus YHR079C, strain IRE1, active compounds read low 1.06 | locus YHR082C, strain KSP1, active compounds read low 1 | locus YHR205W, strain SCH9, active compounds read low 0.962 | locus YIL147C, strain SLN1, active compounds read low 0.993 | locus YJL095W, strain BCK1, active compounds read low 1.02 | locus YJL128C, strain PBS2, active compounds read low 0.968 | locus YJL157C, strain FAR1, active compounds read low 0.908 | locus YJR016C, strain ILV3, active compounds read low 0.985 | locus YJR066W, strain TOR1 (second series), active compounds read low 0.899 | locus YJR066W, strain TOR1, active compounds read low 1.02 | locus YKL048C, strain ELM1, active compounds read low 0.963 | locus YKL067W, strain YNK1, active compounds read low 0.931 | locus YKL101W, strain HSL1, active compounds read low 0.959 | locus YKL193C, strain SDS22, active compounds read low 0.974 | locus YKL203C, strain TOR2, active compounds read low 1.02 | locus YLR113W, strain HOG1, active compounds read low 1.03 | locus YLR133W, strain CKI1, active compounds read low 0.936 | locus YLR403W, strain SFP1, active compounds read low 0.945 | locus YML070W, strain DAK1, active compounds read low 0.938 | locus YMR001C, strain CDC5, active compounds read low 0.969 | locus YMR205C, strain PFK2 (second series), active compounds read low 0.947 | locus YMR277W, strain FCP1, active compounds read low 0.972 | locus YNL006W, strain LST8, active compounds read low 0.984 | locus YNL020C, strain ARK1, active compounds read low 0.934 | locus YNL161W, strain CBK1, active compounds read low 0.978 | locus YNL183C, strain NPR1, active compounds read low 1.03 | locus YNL207W, strain RIO2, active compounds read low 0.979 | locus YNL222W, strain SSU72, active compounds read low 0.979 | locus YNL307C, strain MCK1 (second series), active compounds read low 0.941 | locus YOL078W, strain AVO1, active compounds read low 0.976 | locus YOL136C, strain PFK27, active compounds read low 0.956 | locus YOR061W, strain CKA2, active compounds read low 0.908 | locus YOR119C, strain RIO1, active compounds read low 0.98 | locus YOR231W, strain MKK1, active compounds read low 1.01 | locus YOR329C, strain SCD5, active compounds read low 0.985 | locus YPL031C, strain PHO85, active compounds read low 0.929 | locus YPL153C, strain RAD53, active compounds read low 0.931 | locus YPL204W, strain HRR25, active compounds read low 0.939 | locus YPL209C, strain IPL1, active compounds read low 0.982 | locus YPL256C, strain CLN2, active compounds read low 1.07 | locus YPR025C, strain CCL1, active compounds read low 0.967 | locus YPR106W, strain ISR1, active compounds read low 0.982 | locus YPR111W, strain DBF20, active compounds read low 0.985 | strain NNK1, active compounds read low 0.991 | strain TSCII, active compounds read low 0.972
